SMARCA2 act: SMARCA2 (BRM) function activators, primary screen, cell-based, luminescence, high throughput | hit rate 1% among 370,000 | MG213 cells, MMTV-luciferase reporter, dexamethasone, overnight | activation, % at 9.1 µM; in the data active = activation above about 7.8%;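 also: 0% = vehicle wells and 100% = reference activator wells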
HSF1 activator: HSF-1 activators, primary screen, NIH3T3-HGL cells, MG132 stress, luminescence, single point. NIH3T3-HGL HSF-1 luciferase reporter, 8 h; 100% = twice DMSO control signal. activation, % at 9 µM. hit rate 1.7% among 300,000. AID 504408, 2011;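 active = mean replicate activation of at least 50% with a set share of replicates each reaching 50%; inconclusive = only one of those two conditions met; inactive = mean below 50% and too few replicates reaching it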;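 also: 0% = median of the neutral control wells and 100% = twice that signal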
MITF act: activators of MITF-driven TRPM1 promoter reporter, primary screen, cell-based, SK-MEL-5, luciferase, single point. SK-MEL-5 TRPM1-promoter luciferase, 24 h; % of positive control, neutral wells = 0. activation, % at 12.5 µM. hit rate 0.75% among 300,000;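 active = mean activation of at least 80% with every replicate also reaching 80%; inconclusive = mean reaches 80% but some replicate falls short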;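 also: 0% = neutral control wells and 100% = parthenolide positive control wells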
esBAF inh: Bmi1 luciferase reporter increase in mESCs, primary screen, esBAF inhibitor project, mouse ES cells, Bmi1 luciferase knock-in, single point; 24 h; 100% = twice the neutral-well signal; reporter increase, % at 12.5 µM; hit rate 2% among 350,000; in the data active = activation above about 40%; inconclusive = no clear call, values can overlap the other calls;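 also: 0% = median of the plate's neutral control wells and 100% = double that signal; a rise in the Bmi1 reporter signal indicates esBAF inhibition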
HSF1 inhib: HSF1 inhibitors in luciferase reporter cells, primary screen, cell-based, NIH3T3, luminescence. hit rate 0.77% among 300,000. AID 2098, 2009. activity change, negative = inhibition, % at 7.5 µM (by protocol). NIH3T3-HGL HSE-luciferase, MG132-induced, luminescence 8 h; active compounds read low;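 active = more than half of replicate wells show activity change below -50%, luminescence cut by over half; inconclusive = some wells, but at most half, below -50%; inactive = no replicate well below -50%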;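 also: luciferase reports HSF-1 transcriptional activity via heat shock element; 0% = median of DMSO wells and -100% = zero luminescence signal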
Wnt act: Wnt/beta-catenin pathway activators, primary screen, cell-based, plate reader, single point | AID 743398, 2014 | activation, % at 9.35 µM | Wnt/beta-catenin reporter cell assay, activator | hit rate 1.2% among 300,000; in the data active = activation above about 30%, passing the limit was not always enough; inconclusive = no clear call, values can overlap the other calls;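 also: 0% = neutral control wells and 100% = positive control wells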
* marks the source's active call; other numbers are inactive results; ? = inconclusive; · = no result given. An excerpt weighted towards active compounds, which were near 4.3% of everything screened.

SMILES	SMARCA2 act	HSF1 activator	MITF act	esBAF inh	HSF1 inhib	Wnt act
S=C(Nc1ccccc1Cl)N1CCC(c2ccccc2)C1 (stereo not given)	-2	24	39	·	13	16
CCCCn1c(N)c(N(CC(C)C)C(=O)c2cccc(S(=O)(=O)N3CCCCCC3)c2)c(=O)[nH]c1=O	-2	-3	0	1	-6	-2
COc1ccc(CNC(=O)Nc2ccc(OC)cc2)cc1	0	-16	-5	-1	2	·
Clc1ccc(OCc2nc(-c3ccncc3)no2)c(Br)c1	2	85*	70	22	52	?
CC(C)NC(=O)N(C)C[C@@H]1Oc2ccc(NS(=O)(=O)c3ccc(F)cc3)cc2C(=O)N([C@@H](C)CO)C[C@H]1C	·	·	·	-6	·	·
Cc1ccc(S(=O)(=O)N(C)C[C@@H]2OCCCC[C@H](C)Oc3ccc(NC(=O)c4ccncc4)cc3C(=O)N([C@@H](C)CO)C[C@H]2C)cc1	·	·	·	1	·	·
COc1cccc(-c2nnc(SCC(=O)N(C(C)C)C(C)C)o2)c1	-2	9	24	13	-4	50*
Cc1ccc2nc(-c3ccc(NC(=S)NC(=O)CC(C)C)cc3)sc2c1	0	22	·	73*	4	52*
CNC[C@H]1Oc2ccc(NC(=O)CCCN(C)C)cc2C(=O)N([C@H](C)CO)C[C@@H]1C	·	·	·	4	·	·
O=C(Nc1ccc2c(c1)CCC2)c1cccc(F)c1	6	48	95*	·	32	21
O=C(O)CCSc1nc2ccccc2s1	-10	-65	-6	-54	-63*	0
CCOC(=O)c1sc(NC(=O)Cc2ccccc2OC)nc1C	1	9	7	1	10	2
CC(NC(=O)/C(C#N)=C/c1ccc([N+](=O)[O-])o1)c1ccccc1 (stereo not given)	6	-66	-58	0	-62*	4
COC(=O)c1sccc1NC(=O)Nc1ccc(C)c(C)c1	4	·	53	·	·	?
Cc1ccc(-c2cc(C(=O)NC3=NCCS3)c3ccccc3n2)cc1C	0	8	45	·	19	40*
CNC[C@@H]1Oc2c(NS(=O)(=O)c3cn(C)cn3)cccc2C(=O)N([C@@H](C)CO)C[C@@H]1C	·	·	·	-3	·	·
O=C(Nc1cccnc1Cl)c1ccc(Cl)cc1	3	18	49	?	14	10
CC(=O)c1cccc(S(=O)(=O)Nc2cccc(S(=O)(=O)NC3=NCCC3)c2)c1	10*	-16	-1	·	-11	-1
Cc1ccc(NC(=O)c2cc(-c3cc(Cl)ccc3O)n[nH]2)cc1C	-5	-8	1	0	0	4
O=C(O)c1ccc(N/N=C/c2c[nH]c3ccccc23)cc1	-2	-80	-55	-42	-78*	-1
CNC[C@@H]1Oc2ccc(NC(=O)CCC(F)(F)F)cc2CC(=O)N([C@@H](C)CO)C[C@H]1C	·	·	·	1	·	·
Cc1ccc(-c2cc(C(=O)N/N=C/c3c(C)nn(C)c3C)c3ccccc3n2)cc1C	-1	31	37	48*	16	·
CC1CCN(C(=O)c2cc3ccccc3o2)CC1	2	23	·	57*	8	·
CN1CCCCN2[C@H](CO)[C@@H](c3ccc(-c4cccnc4)cc3)[C@@H]2C1	·	·	·	-1	·	·
Cc1nc2ccc(NC(=O)Cc3ccccc3F)cc2s1	3	33	121*	·	20	-1
SMILES	SMARCA2 act	HSF1 activator	MITF act	esBAF inh	HSF1 inhib	Wnt act
CCOC(=O)c1ccc(NS(=O)(=O)N2CCCCCC2)cc1	0	6	19	47*	7	-2
CC(C)CNS(=O)(=O)c1cc(C(=O)OCC(=O)c2ccc3c(c2)OCCO3)c(Cl)cc1Cl	-1	69*	6	·	21	-1
CN(C)C(=O)[C@@H]1[C@@H](CO)[C@@H]2Cn3c(ccc(C4=CCCC4)c3=O)[C@H]1N2S(=O)(=O)c1cn(C)cn1	·	·	·	-4	·	·
COc1ccc(CN(C)C(C)C(=O)Nc2ccc(S(=O)(=O)N3CCCCC3)cc2)cc1F (stereo not given)	-2	·	-3	24	·	34*
CCOc1c2ccc(C(=O)NCc3ccccc3OC)cc2nn1CC	0	-74	2	-1	-66*	-2
CCCNC(=O)C[C@H]1C[C@@H]2c3cc(NC(=O)COC)ccc3O[C@@H]2[C@H](CO)O1	·	·	·	-3	·	·
C[C@@H]1CN([C@H](C)CO)C(=O)c2cccc(NS(C)(=O)=O)c2O[C@H]1CN(C)C(=O)Nc1ccccc1	·	·	·	1	·	·
C[C@@H]1CN([C@@H](C)CO)C(=O)Cc2cc(NC(=O)Cc3cn(C)c4ccccc34)ccc2O[C@H]1CN(C)C(=O)Nc1ccc2c(c1)OCO2	·	·	·	1	·	·
CCOc1ccc2nc(N(Cc3ccccc3)C(=O)CCNC(C)=O)sc2c1	-2	57*	26	·	15	7
O=C(Nc1nc(-c2ccc(Cl)cc2)cs1)C1CCCO1 (stereo not given)	-1	33	51	48*	16	65*
COc1ccc(C(=O)N2C[C@H]3[C@@H](c4ccccc42)[C@@H](CO)N3Cc2ccc3c(c2)OCO3)cc1	·	·	·	0	·	·
O=C(Cc1cccs1)NCc1ccccc1Br	3	94*	·	?	26	11
C[C@@H]1CN([C@H](C)CO)C(=O)Cc2cc(NC(=O)Nc3ccccc3)ccc2O[C@H]1CN(C)Cc1ccncc1	·	·	·	-3	·	·
Cc1noc(C)c1S(=O)(=O)N(C)C[C@@H]1Oc2ccc(NS(=O)(=O)c3ccc(F)cc3)cc2CC(=O)N([C@H](C)CO)C[C@H]1C	·	·	·	0	·	·
CCC(=O)N1C[C@H](C)[C@@H](OC)CN(C)C(=O)c2ccc(NC(=O)c3ccccc3)cc2OC[C@@H]1C	·	·	·	3	·	·
CC1CC(C)CN(C(=O)c2cc3cc(Br)cc(Br)c3o2)C1 (stereo not given)	-2	67*	83*	·	34	1
Cc1cc(CNC(=O)c2cc(COc3ccc(F)c(F)c3)on2)nn1C	3	49	86*	65*	41	29
CC(=O)OCC(=O)Nc1ccc([N+](=O)[O-])cc1Cl	1	-1	4	·	-8	5
Fc1ccc(-c2nc(-c3cccs3)no2)cc1	-2	38	58	·	24	-6
CC(=O)n1nc(-c2ccc(C)cc2)nc1NCc1ccco1	3	29	105*	·	11	11
Cc1nc2ccc(NC(=O)N3CCSCC3)cc2s1	-4	-64	0	26	-60*	7
O=C(CSc1nnc(-c2cccnc2)o1)Nc1ccc(F)cc1	0	·	·	11	·	7
COC(=O)N/N=C/c1ccc(OC(=O)/C=C/c2ccco2)cc1	-2	-5	·	·	-6	53*

Screening data (PubChem)
